This is a sample that favours compounds with a hit; in the whole collection about 3.8% have one here.
Hsp70 act – Hsp70 transcriptional activation, primary screen; HeLa Hsp70 promoter luciferase reporter, luminescence; scaled: vehicle 0, proteasome-inhibitor control 100%; 0.04% of 200,000 active; activation, % at 10 µM;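 active = activation above the mean across all tested compounds plus 3 SD, cutoff set per campaign, cut at about 5.5% in these data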;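 also: 100% = MG132 at 30 µM as the positive control and 0% = DMSO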
pCIP destab – p/CIP protein destabilization | F442A p/CIP-EGFP cells, EGFP fluorescence, 16 h | 0.01% of 290,000 active | decrease of EGFP signal, % at 10 µM | Q05BA5;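 active = EGFP signal decrease of at least 30% at 10 µM or well 3 SD below plate mean, unless failing retest; inactive = the rest, including hits failing retest or dose response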
HSF-1 act – increases HSF-1 driven luciferase reporter signal | activation, % at 9 µM | 1.7% of 300,000 active | NIH3T3-HGL HSF-1 luciferase reporter, MG132, 8 h; 100% = twice DMSO control signal;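 active = mean replicate activation of at least 50% with a set share of replicates each reaching 50%; inconclusive = only one of those two conditions met; inactive = mean below 50% and too few replicates reaching it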;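 also: 0% = median of the neutral control wells and 100% = twice that signal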
HSF1 inhib – HSF1 inhibition | NIH3T3-HGL HSE-luciferase, MG132-induced, luminescence 8 h; hits give low values | activity change, negative = inhibition, % at 7.5 µM (by protocol) | 0.77% of 300,000 active | AID 2098;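 active = more than half of replicate wells show activity change below -50%, luminescence cut by over half; inconclusive = some wells, but at most half, below -50%; inactive = no replicate well below -50%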;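 also: luciferase reports HSF-1 transcriptional activity via heat shock element; 0% = median of DMSO wells and -100% = zero luminescence signal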
HSP90 inh – blocks HSP90-mediated luciferase refolding in reticulocyte lysate. Rabbit reticulocyte lysate, luciferase refolding luminescence, 3 h. inhibition, % at 5.6 µM. 0.91% of 290,000 active;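 active = inhibition above the screen-wide mean plus 3 SD, computed separately per campaign, cut at about 16% in these data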;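 also: 0% = DMSO wells and 100% = 60 µM geldanamycin wells; inhibitors lower the luminescence because luciferase stays unfolded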
NALP1 inh – blocks the NALP1 inflammasome reconstituted in yeast; S. cerevisiae NALP1/ASC/caspase-1 growth, X-gal OD620, 72 h; inhibition, % at 10 µM; 0.61% of 280,000 active; in the data active = inhibition mostly above about 24%, no sharp cut-off; inactive = mostly below about 32%
HSP90 confirm – confirmation of HSP90 inhibitors | shares compounds with HSP90 inh | rabbit reticulocyte lysate, luciferase refolding luminescence, 3 h | inhibition, % at 5.9 µM | 64% of 2,300 active | AID 1846; in the data active = inhibition above about 18%;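 also: 0% = vehicle wells and 100% = reference inhibitor wells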
luciferase ctr – counter-screen for HSP90 inhibitors: inhibitors of firefly luciferase; shares compounds with HSP90 inh; purified native firefly luciferase, luminescence; inhibition, % at 5.9 µM; 48% of 2,300 active; AID 1847;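 active = inhibition above the mean inhibition of all tested sample wells plus 3 SD, cut at about 10% in these data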;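 also: 0% = DMSO with luciferase and 100% = wells lacking luciferase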
Numbers without * were called inactive; ? = inconclusive; · = no result shown.

SMILES	Hsp70 act	pCIP destab	HSF-1 act	HSF1 inhib	HSP90 inh	NALP1 inh	HSP90 confirm	luciferase ctr
COc1ccccc1NC(=O)CSc1nc2nccnc2c(=O)n1Cc1cccs1	·	0	11	0	4	12	·	·
COCCNC(=O)CCCn1c(=O)c2cc(OC)c(OC)cc2n(CC(=O)c2ccc(Cl)cc2)c1=O	0	2	-4	-5	0	3	·	·
Cc1ccc(C)c(S(=O)(=O)N2CCN(CC(=O)Nc3ccc4c(c3)OCCO4)CC2)c1	0	8	-4	-9	-1	4	·	·
CSc1ccc(/C=N/Nc2ccc(Cl)c(C(=O)O)c2)cc1	0	-13	27	-2	33*	-2	80*	54*
O=S(=O)(Nc1cc(Sc2ncn[nH]2)c(O)c2ccccc12)c1ccccc1	0	33	·	·	93*	-8	7	9.4*
O=C(COc1ccc(CO)cc1Cl)Nc1ccc(F)cc1	0	0	55*	34	37*	51	39*	36*
CCC1(c2ccc(F)cc2)NC(=O)N(CC(=O)Nc2ccc(C)c(S(=O)(=O)N3CCOCC3)c2)C1=O (configuration not stated)	0	-6	2	-6	2	4	·	·
Cc1nn(C(C)(C)C)c(C)c1/C=N/OC(=O)Nc1ccc(Cl)c(Cl)c1	·	-26	-96	-95*	78*	13	86*	85*
CCc1cccc(NC(=O)C2CCCN2S(=O)(=O)c2ccc3c(c2)CC(C)N3C(C)=O)c1 (configuration not stated)	·	-7	11	6	-1	17	·	·
CCN(CC)P(=O)(Nc1ccc([N+](=O)[O-])cc1)c1c(C)nn(CCC#N)c1NC(=O)c1ccc(Cl)cc1 (configuration not stated)	·	-16	40	5	57*	15	14	-8
Cc1cc(C(=O)Nc2cccc(C(=O)O)c2)oc1C	0	-1	-59	-53*	86*	16	92*	79*
Cc1cccn2cc(-c3ccc(Cl)cc3)nc12	0	-2	34	8	10	6	·	·
Cc1ccc(-c2c[n+](CC(=O)Nc3nc(-c4ccc(F)cc4)cs3)c3n2CCC3)cc1	0	4	-5	1	26*	3	19*	-3
CN(C(=O)C1CCC(CNS(=O)(=O)c2cccc3cccnc23)CC1)C1CCCCC1 (configuration not stated)	·	-8	6	0	-3	13	·	·
Cc1cc2nc3ccc(=[N+](C)C)cc-3sc2cc1N	·	5	58*	44	82*	12	89*	38*
CCN1CCN(Cc2ccc(NC(=O)Nc3ccccc3)cc2)CC1	0	-8	-49	-42	20*	20	29*	9
CCC(=O)Nc1cccc(-c2cc3ccccc3oc2=O)c1	0	-17	-37	-30	19*	1	32*	19*
CCN1C=CC(=C2C(=O)c3ccccc3C2=O)C=C1	-1	-17	-79	-76*	86*	23	93*	87*
CC(C)c1ccc(NC(=O)c2csnn2)cc1	0	-7	19	11	20*	9	33*	23*
N#CCC(=O)N/N=C\c1cccc(OC/C=C/c2ccccc2)c1	·	-7	1	-6	21*	2	26*	-26
Oc1c(C=Nc2cccc3cccnc23)sc2ccccc12	0	8	-1	1	37*	14	23*	50*
O=C(NCCc1ccccc1)c1ccccc1NC(=O)C1CCCCC1C(=O)O (configuration not stated)	0	-8	44	22	47*	4	2	-9
O=C(O)/C=C\c1cccc(-n2nnnc2SCc2ccccc2F)c1	·	1	15	3	-2	-2	·	·
CC(C)N1CCc2c(sc(NC(=O)c3ccc(C(=O)c4ccccc4)cc3)c2C(N)=O)C1	·	-10	-14	-4	-3	17	·	·
CCN(CC)CCCC(C)Nc1c2ccc(Cl)cc2nc2ccc(OC)cc12 (configuration not stated)	0	-107	·	·	4	3	·	·
SMILES	Hsp70 act	pCIP destab	HSF-1 act	HSF1 inhib	HSP90 inh	NALP1 inh	HSP90 confirm	luciferase ctr
CCOC(=O)c1cnc2c(-c3ccccc3)c(-c3ccccc3)nn2c1C	·	-3	-8	-7	-1	-7	·	·
Cc1ccccc1C(=O)N/N=C1/SCC(=O)N1Cc1ccc2c(c1)OCO2	0	-4	18	14	-4	23	·	·
CC(=O)c1cccc(N(CC(=O)NC2CCCCC2)C(=O)CCC(=O)Nc2nc(C)cs2)c1	·	-8	16	-2	-3	-10	·	·
O=C(Nc1ccc2c(c1)OCCO2)c1cccc(C(=O)Nc2ccc3c(c2)OCCO3)c1	·	-5	40	20	-2	10	·	·
COc1ccc(N2CCOCC2)c(NC(=O)c2cc3ccccc3o2)c1	·	3	13	-5	-3	19	·	·
c1ccc(COc2ccc(OCCCCN3CCCC3)cc2)cc1	0	0	-14	-8	2	45	·	·
COc1ccc(-c2cc(C(=O)Nc3cccc(O)c3)no2)cc1	·	-20	-9	12	31*	-12	70*	54*
O=C(CC(=O)c1ccccc1)Nc1cccnc1	0	-5	-6	4	-3	-16	·	·
COc1ccc(S(=O)(=O)Nc2cccnc2)cc1OC	·	0	-6	-4	-1	-5	·	·
Cc1c(/C(O)=C2\C(=O)C(=O)N(CCN(C)C)C2c2cccs2)cnn1-c1ccccc1 (configuration not stated)	0	-5	-46	-39	40*	3	10	-3
Cc1nnc2sc(-c3ccc(N(C)C)cc3)nn2c1=O	·	-1	20	16	20*	5	8	-10
NC(=O)c1nnn(-c2cccc(C(F)(F)F)c2)c1-c1ccccc1	·	0	-12	-3	-1	·	·	·
Cn1c(=N)n(CC(=O)c2ccc(Cl)c(Cl)c2)c2ccccc21	·	6	-68	-63*	41*	21	47*	50*
CCNC(=O)c1ccc(NC(=O)CC2SC(N3CCCC3)=NC2=O)cc1 (configuration not stated)	·	·	-12	1	·	·	·	·
CC(C)c1ccc(OCc2ccc(C(=O)O)o2)cc1	·	10	·	·	94*	·	94*	80*
O=C(CCCCCN1C(=O)c2ccccc2C1=O)Nc1ccc2c(c1)OCCO2	0	-10	-19	-2	5	-5	·	·
CC(C)(C)c1ccc(C(=O)NCCc2ccccc2)cc1	·	0	-40	-30	21*	9	53*	43*
COc1cc(Br)c(/C=C/c2ccc3cccc(O)c3n2)cc1OC	·	3	27	11	1	-8	·	·
O=C(O)c1cc(N/N=C/c2ccncc2)ccc1Cl	·	3	-1	-1	25*	15	62*	10*
